Assay results from the antibiotic and cytotoxicity screens of Wong et al. (2023).
Hit rate of the full screen: of about 39,000 compounds, about 3,300 (8.5%) were called active. This excerpt belongs to a sample that is enriched for actives.

System: HepG2
Assay: cytotoxicity call (relative viability < 0.9)
Details: 10 µM

Row | SMILES | cytotoxicity call
1 | COCCNC(=O)C[C@@H]1CC[C@H]2[C@@H](COC[C@@H](O)CN2S(=O)(=O)c2ccccc2F)O1 | inactive
2 | C[C@@H](NS(=O)(=O)C1CN(C(=O)OCc2ccccc2)C1)C(N)=O | inactive
3 | CCn1c(Cl)nc2c1c(=O)n(C)c(=O)n2C | inactive
4 | CCC(C)C(=O)OC1CC(O)C=C2C=CC(C)C(CCC(O)CC(O)CC(=O)[O-])C21.[Na+] (centres undefined) | inactive
5 | Cc1noc(C)c1NC(=O)N(C)C[C@@H]1Oc2cc(C#CCN(C)C)ccc2S(=O)(=O)N([C@@H](C)CO)C[C@H]1C | inactive
6 | C[C@H](CO)N1C[C@H](C)[C@@H](CN(C)Cc2ccccc2)Oc2ccc(NC(=O)Cn3cnnn3)cc2C1=O | inactive
7 | COc1ccc(CN(C)C[C@@H]2Oc3c(NS(=O)(=O)c4cn(C)cn4)cccc3C(=O)N([C@H](C)CO)C[C@@H]2C)cc1 | inactive
8 | C[C@H]1CCCCO[C@@H](CN(C)S(=O)(=O)c2ccccc2)[C@@H](C)CN([C@@H](C)CO)C(=O)c2cc(NC(=O)NC3CCCCC3)ccc2O1 | inactive
9 | CO[C@@H]1CN(C)C(=O)c2ccc(NC(=O)c3ccccc3)cc2OC[C@H](C)N(C(=O)CN(C)C)C[C@@H]1C | inactive
10 | COc1ccc(CN(C)C[C@@H]2OCCCC[C@@H](C)Oc3ccc(NS(=O)(=O)c4ccc(OC)cc4)cc3C(=O)N([C@H](C)CO)C[C@@H]2C)cc1 | inactive
11 | C[C@@H]1CN([C@@H](C)CO)C(=O)Cc2cc(NC(=O)Nc3cccc4ccccc34)ccc2O[C@H]1CN(C)C(=O)Nc1ccccc1 | inactive
12 | C[C@H](CO)N1C[C@H](C)[C@H](CN(C)S(=O)(=O)c2ccc(Cl)cc2)Oc2c(NC(=O)c3ccc(-c4nccs4)cc3)cccc2C1=O | active
13 | N[C@@H](Cn1ccnc1)c1ccccc1 | inactive
14 | Cc1ccc(CCSc2ccc(Cl)c(Cl)c2)cn1 | active
15 | C#CCOc1ccc(-c2c(C(=O)NC3CCCCC3)oc(OC)c2S(=O)(=O)c2ccc(Cl)cc2)cc1 | active
16 | Cc1ccc(-c2ccc3c(c2)O[C@@H](CN(C)C(=O)NC(C)C)[C@H](C)CN([C@@H](C)CO)S3(=O)=O)cc1 | inactive
17 | Cc1cccc(NC(=O)CN2C(=O)CNC2=O)c1 | inactive
18 | COc1ccc(NC(=O)Nc2ccc3c(c2)C(=O)N([C@H](C)CO)C[C@@H](C)[C@H](CN(C)S(=O)(=O)c2ccc(Cl)cc2)OCCCC[C@@H](C)O3)cc1 | active
19 | C[C@H](CO)N1C[C@H](C)[C@H](CN(C)Cc2ccc(-c3ccccc3)cc2)Oc2ccc(NC(=O)c3ccncc3)cc2CC1=O | inactive
20 | C[C@@H]1CN([C@H](C)CO)C(=O)c2cc(NC(=O)Nc3cccc4ccccc34)ccc2O[C@@H](C)CCCCO[C@@H]1CN(C)Cc1ccc2c(c1)OCO2 | active

Row | SMILES | cytotoxicity call
21 | C[C@H](CO)N1C[C@H](C)[C@@H](CN(C)CC2CCCCC2)Oc2ccc(NS(=O)(=O)c3cn(C)cn3)cc2C1=O | inactive
22 | CCCN(C)C[C@@H]1OCCCC[C@@H](C)Oc2ccc(NC(=O)Nc3ccc(F)cc3)cc2C(=O)N([C@H](C)CO)C[C@H]1C | inactive
23 | Cc1ccc(S(=O)(=O)Nc2cccc3c2O[C@@H](CN(C)Cc2ccc(Cl)c(Cl)c2)[C@@H](C)CN([C@H](C)CO)C3=O)cc1 | inactive
24 | COC(=O)[C@H](Cc1ccc(-n2cc(-c3cccc(/C=C/C(=O)NO)c3)nn2)cc1)N1CC2=C[C@H]([C@@H](O)Cc3ccccc3)n3c(=O)n(C)c(=O)n3[C@@H]2[C@@H](C2CC2)O1 | active
25 | CC(C)NC(=O)N(C)C[C@H]1Oc2ccc(NS(=O)(=O)c3cn(C)cn3)cc2CC(=O)N([C@@H](C)CO)C[C@@H]1C | inactive
26 | CCCC#Cc1ccc2c(c1)O[C@H](CN(C)S(=O)(=O)c1cccc(F)c1)[C@@H](C)CN([C@H](C)CO)S2(=O)=O | inactive
27 | O=C(Nc1ccc2c(c1)[C@@H]1C[C@@H](CC(=O)N3CCc4ccccc4C3)O[C@H](CO)[C@@H]1O2)C1CCOCC1 | inactive
28 | O=C1/C(=C/c2cn(-c3ccccc3)nc2-c2ccc(OCc3ccc(Cl)cc3)cc2)SC(=S)N1CCS(=O)(=O)O | inactive
29 | CC(=O)OC[C@H]1O[C@@H](NC(N)=O)[C@H](OC(C)=O)[C@@H](OC(C)=O)[C@@H]1OC(C)=O | inactive
30 | C[C@@H](N)c1nc2c(s1)CCCC2 | inactive
31 | COc1ccc(NC(=O)Nc2ccc3c(c2)CC(=O)N([C@@H](C)CO)C[C@@H](C)[C@H](CN(C)Cc2ccc(-c4ccccc4)cc2)O3)cc1 | active
32 | COc1ccc(NC(=O)Nc2ccc3c(c2)CC(=O)N([C@H](C)CO)C[C@@H](C)[C@H](CN(C)Cc2ccc(Oc4ccccc4)cc2)O3)cc1 | active
33 | C[C@H]1CN([C@@H](C)CO)C(=O)c2cc(NC(=O)Cn3cnnn3)ccc2O[C@H]1CN(C)CC1CCCCC1 | inactive
34 | COc1ccccc1S(=O)(=O)N(C)C[C@H]1Oc2cc(C#CCC(C)C)ccc2S(=O)(=O)N([C@@H](C)CO)C[C@H]1C | active
35 | O=S(=O)([O-])c1cc(I)c(O)c2ncccc12.[Na+] | active
36 | Nc1ncnc2c1c(I)cn2[C@@H]1O[C@H](CO)[C@@H](O)[C@H]1O | active
37 | COc1ccc2c3c([nH]c2c1)[C@@H](CO)N(C[C@]13CCN(CC1)C(=O)CN(C)C)S(=O)(=O)C | inactive
38 | C[C@@H]1CN([C@@H](C)CO)C(=O)c2cccc(NC(=O)Nc3ccccc3)c2O[C@H]1CN(C)Cc1ccc(Oc2ccccc2)cc1 | inactive
39 | CO[C@H]1CN(C)C(=O)c2ccc(NS(=O)(=O)c3cn(C)cn3)cc2OC[C@@H](C)N(Cc2cccc(F)c2)C[C@H]1C | inactive
40 | C[C@@H]1CN([C@@H](C)CO)C(=O)c2cc(NS(=O)(=O)c3ccc(F)cc3)ccc2O[C@@H](C)CCCCO[C@@H]1CN(C)C(=O)Nc1cccc2ccccc12 | inactive

Row | SMILES | cytotoxicity call
41 | Cc1noc(C)c1S(=O)(=O)Nc1ccc2c(c1)C(=O)N([C@@H](C)CO)C[C@@H](C)[C@@H](CN(C)S(=O)(=O)c1ccc(F)cc1)O2 | inactive
42 | COc1ccc(CNC(=O)C[C@H]2C[C@H]3c4cc(NC(=O)NC5CCCC5)ccc4O[C@H]3[C@H](CO)O2)cc1 | inactive
43 | C[C@H]1CN([C@@H](C)CO)S(=O)(=O)c2ccc(Br)cc2O[C@@H]1CN(C)C(=O)c1cnccn1 | inactive
44 | FC(F)(F)c1nc2ccccc2[nH]1 | inactive
45 | C[C@@H]1CN([C@H](C)CO)C(=O)c2cc(NC(=O)Nc3ccc(F)cc3)ccc2O[C@H]1CN(C)Cc1ccc(Oc2ccccc2)cc1 | active
46 | C[C@H]1CCCCO[C@H](CN(C)Cc2ccc(Cl)c(Cl)c2)[C@@H](C)CN([C@@H](C)CO)C(=O)c2cc(NC(=O)Nc3ccc4c(c3)OCO4)ccc2O1 | active
47 | C=CC1=C(C)C(=Cc2[nH]c(Cc3[nH]c(C=C4NC(=O)C(C)=C4C=C)c(C)c3CCC(=O)O)c(CCC(=O)O)c2C)NC1=O | inactive
48 | C[C@@H]1CN([C@@H](C)CO)C(=O)Cc2cc(NC(=O)Nc3cccc4ccccc34)ccc2O[C@H]1CN(C)Cc1ccc(C(F)(F)F)cc1 | inactive
49 | CC(C)NC(=O)Nc1ccc2c(c1)CC(=O)N([C@H](C)CO)C[C@H](C)[C@H](CN(C)Cc1ccc(Oc3ccccc3)cc1)O2 | inactive
50 | CC1CC(OC(=O)C(O)c2ccccc2)CC(C)(C)C1 (centres undefined) | inactive
51 | CO[C@H]1CN(C)C(=O)c2ccc(NC(=O)Nc3ccc(Cl)cc3)cc2OC[C@@H](C)N(C(=O)Nc2c(C)noc2C)C[C@@H]1C | inactive
52 | O=C(NO)c1ccncc1 | inactive
53 | C[C@H]1CN([C@@H](C)CO)C(=O)Cc2cc(NS(=O)(=O)c3ccc(Cl)cc3)ccc2O[C@@H]1CN(C)Cc1ccc(Cl)c(Cl)c1 | inactive
54 | C[C@H]1CN([C@@H](C)CO)C(=O)c2cccc(NC(=O)c3ccc(-c4nccs4)cc3)c2O[C@H]1CN(C)Cc1ccc(-c2ccccc2)cc1 | inactive
55 | C[C@H]1CN([C@@H](C)CO)C(=O)Cc2cc(NC(=O)CCC(F)(F)F)ccc2O[C@@H]1CN(C)Cc1ccc(Oc2ccccc2)cc1 | inactive
56 | COc1ccccc1S(=O)(=O)N(C)C[C@H]1OCc2cn(nn2)CCCC(=O)N([C@@H](C)CO)C[C@@H]1C | inactive
57 | CC1CC2C3CCC4=CC(=O)C=CC4(C)C3(Cl)C(O)CC2(C)C1(OC(=O)c1ccco1)C(=O)CCl (centres undefined) | active
58 | COc1ccc(NC(=O)Nc2ccc3c(c2)C(=O)N([C@H](C)CO)C[C@H](C)[C@H](CN(C)S(=O)(=O)c2c(C)noc2C)OCCCC[C@H](C)O3)cc1 | inactive
59 | C[C@@H]1CN([C@H](C)CO)C(=O)c2cc(NC(=O)CCC(F)(F)F)ccc2O[C@@H](C)CCCCO[C@@H]1CN(C)Cc1ccncc1 | inactive
